Among the test systems are HCT-15 colon; HT29 colon; SNB-75 CNS; SNB-19 CNS; U251 CNS; PC-3 prostate; SK-MEL-5 melanoma; UACC-62 melanoma; LOX IMVI melanoma; SK-MEL-28 melanoma; SK-MEL-2 melanoma; EKVX NSCLC; SN12C renal; UO-31 renal; TK-10 renal; ACHN renal; CAKI-1 renal; CCRF-CEM leukemia; MOLT-4 leukemia; A498 renal.
Common to all, as to experiment: NCI-60 one-dose screen, 48 h (100 = growth as untreated, 0 = no growth, -100 = all killed)
Common to all, as to details: 10 µM unless noted

Compounds without any hit were thinned out: in the full panel of roughly 83,000, 20% have a hit.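 Single-dose data. Exposure time 48 hours. Values below 10 considered active.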 A number with no mark means an inactive call. Activity calls are given as the source filed them.

This note sets out measurements from PubChem BioAssay (NCI).

For `COc1cc(N=Nc2ccc(O)c3ncccc23)c2ncccc2c1`, the growth in the experiment with HCT-15 colon was 27.5%; in the experiment on HT29 colon it was 44.5%; with SNB-75 CNS, 41.9%; in the experiment on SNB-19 CNS, 47.6%; in the experiment on U251 CNS, 16.5%; with PC-3 prostate, 32.4%. The growth with SK-MEL-5 melanoma is 43.1%; with UACC-62 melanoma, 6.71% (active); with LOX IMVI melanoma it was 4.79% (active); with SK-MEL-28 melanoma, 42%; in the experiment on SK-MEL-2 melanoma, 61.3%; in the experiment on EKVX NSCLC, 65.8%. The growth is 68.6% with SN12C renal; 16.6% in the experiment with UO-31 renal; 69.2% with TK-10 renal; 4.47% (active) in the experiment on ACHN renal; 17.3% in the experiment on CAKI-1 renal; 5% (active) with CCRF-CEM leukemia. Besides, the growth with MOLT-4 leukemia is 6.75% (active).
Take `O=C(/C=C/c1cccs1)Nc1ncc(Cc2ccc(Cl)c(Cl)c2)s1`: the growth was 28.9% with HCT-15 colon; 24.2% in the experiment on HT29 colon; 64% in the experiment with SNB-75 CNS; 71.1% in the experiment on SNB-19 CNS; 59% in the experiment on U251 CNS; 77.6% in the experiment with PC-3 prostate. In addition, the growth in the experiment with SK-MEL-5 melanoma is 41.6%; with UACC-62 melanoma, 17.6%; in the experiment with LOX IMVI melanoma it was 23.3%; with SK-MEL-28 melanoma it was 63.6%; in the experiment with SK-MEL-2 melanoma, 77.1%; in the experiment with EKVX NSCLC, 57.8%. The growth was 79.8% with SN12C renal; 49.6% in the experiment on UO-31 renal; 61.5% in the experiment on TK-10 renal; 36.4% in the experiment on ACHN renal; 23.8% in the experiment with CAKI-1 renal; 68% in the experiment with CCRF-CEM leukemia. In the experiment on MOLT-4 leukemia, the growth is 51.4%.
As to `Cc1ccc(C(=O)Nc2ccc(CN3CCN(C)CC3)c(C(F)(F)F)c2)cc1C#Cc1cnc(N)cc1C#N`, the growth is -69.8% (active) with HCT-15 colon; -65.1% (active) in the experiment with HT29 colon; -81.1% (active) in the experiment with SNB-75 CNS; 3.23% (active) with SNB-19 CNS; -73.6% (active) in the experiment with U251 CNS; -33.9% (active) in the experiment with PC-3 prostate. For the same molecule, the growth was -86.5% (active) in the experiment on SK-MEL-5 melanoma; -38.5% (active) in the experiment on UACC-62 melanoma; -90.1% (active) with LOX IMVI melanoma; -83.3% (active) in the experiment on SK-MEL-28 melanoma; -43% (active) in the experiment on SK-MEL-2 melanoma; -36.8% (active) with EKVX NSCLC. Further, the growth in the experiment on SN12C renal is -52.9% (active); in the experiment with UO-31 renal, -55.7% (active); in the experiment on TK-10 renal, 14.7%; in the experiment with CAKI-1 renal, -48% (active); in the experiment on A498 renal, -37% (active); in the experiment with CCRF-CEM leukemia it was -8.11% (active). For the same molecule, the growth with MOLT-4 leukemia is -54.7% (active).
`CCOC(=O)c1c(-c2ccc(C)cc2)c(C#N)c(=O)n(-c2cccc(C(F)(F)F)c2)c1N`: the growth in the experiment with HCT-15 colon was 101%; in the experiment with HT29 colon it was 111%; with SNB-75 CNS it was 76.3%; with SNB-19 CNS, 88.8%; in the experiment on U251 CNS, 102%; with PC-3 prostate it was 110%. For the same molecule, the growth in the experiment with SK-MEL-5 melanoma is 101%; with UACC-62 melanoma, 99%; in the experiment on LOX IMVI melanoma, 96.9%; in the experiment on SK-MEL-28 melanoma it was 102%; with SK-MEL-2 melanoma it was 116%; with EKVX NSCLC, 98.8%. For the same molecule, the growth is 95.1% with SN12C renal; 81.6% in the experiment with UO-31 renal; 112% in the experiment on TK-10 renal; 96.7% in the experiment with ACHN renal; 91.2% in the experiment with CAKI-1 renal; 101% in the experiment on CCRF-CEM leukemia. Further, in the experiment on MOLT-4 leukemia, the growth is 104%.
`CCOc1ccccc1NC(=O)c1cc2ccccc2cc1O`: the growth was 45.4% in the experiment with HCT-15 colon; 99.8% with HT29 colon; 87.7% in the experiment on SNB-75 CNS; 52.9% in the experiment on SNB-19 CNS; 24.4% in the experiment on U251 CNS; 20.9% in the experiment on PC-3 prostate. Besides, the growth with SK-MEL-5 melanoma is 25.6%; in the experiment on UACC-62 melanoma, 21.2%; in the experiment on LOX IMVI melanoma it was 51.1%; with SK-MEL-28 melanoma, 87.7%; in the experiment with SK-MEL-2 melanoma, 37.4%; in the experiment with EKVX NSCLC it was 75%. Further, the growth in the experiment on SN12C renal is 42.8%; with UO-31 renal it was 23.7%; in the experiment on TK-10 renal, 50.6%; in the experiment on ACHN renal it was 29.3%; in the experiment on CAKI-1 renal, 45.7%; with CCRF-CEM leukemia it was 32.4%. Besides, in the experiment on MOLT-4 leukemia, the growth was 44.6%.
Turning to `Cc1ccc(Nc2nc(-c3cc(O)c(C)c(C)c3O)cs2)cc1`, the growth was 76.7% with HCT-15 colon; 112% with HT29 colon; 102% with SNB-75 CNS; 110% in the experiment with SNB-19 CNS; 97.2% in the experiment on U251 CNS; 71% in the experiment with PC-3 prostate. Besides, the growth in the experiment with SK-MEL-5 melanoma was 97.6%; with UACC-62 melanoma, 92.7%; with LOX IMVI melanoma, 75.1%; in the experiment on SK-MEL-28 melanoma, 115%; with SK-MEL-2 melanoma it was 105%; in the experiment with EKVX NSCLC, 97.4%. Also, the growth is 97% in the experiment on SN12C renal; 89.7% in the experiment with UO-31 renal; 120% with TK-10 renal; 99.1% in the experiment on ACHN renal; 92.7% in the experiment with CAKI-1 renal; 14.8% with CCRF-CEM leukemia. The growth in the experiment with MOLT-4 leukemia is 26.5%.
As to `CC1=C2[C@@H](CC1)[C@]1(C)O[C@@](C3CC3)(C[C@H]1OC(=O)CO)[C@H]2OC(=O)/C=C/c1ccccc1`, the growth in the experiment with HCT-15 colon is 97%; in the experiment with HT29 colon it was 89.5%; in the experiment on SNB-75 CNS, 88.2%; with SNB-19 CNS, 90%; with U251 CNS, 88.3%; with PC-3 prostate it was 68%. For the same molecule, the growth was 92.9% in the experiment on SK-MEL-5 melanoma; 73.1% in the experiment on UACC-62 melanoma; 84% in the experiment on LOX IMVI melanoma; 107% with SK-MEL-28 melanoma; 97.2% with SK-MEL-2 melanoma; 87.7% in the experiment with EKVX NSCLC. The growth in the experiment on SN12C renal is 42.4%; in the experiment with UO-31 renal it was -26% (active); with TK-10 renal, 106%; with ACHN renal, 9.75% (active); in the experiment on CAKI-1 renal, 71.4%; in the experiment on CCRF-CEM leukemia, 90.3%. Moreover, in the experiment on MOLT-4 leukemia, the growth is 77.6%.
